The structures appear in SMILES notation. Hit rate of the full screen: of about 330,000 compounds, about 1,400 (0.42%) were called active.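 Rule for the calls: active = plate passing quality check with inhibition over a set limit, or well fluorescence over plate mean plus 4 SD; inactive = the rest.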 For the sample, actives were picked, then their nearest neighbours and some compounds at random.

The assay is described as follows: inhibitors of Candida efflux pumps in yeast, primary screen, S. cerevisiae, Nile Red, multiplex (AID 485275).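 Note: Nile Red retained in pooled yeast measured as flow cytometry median fluorescence; 0% = buffer negative control and 100% = Enniatin B positive control; higher means more Nile Red kept so more efflux inhibition.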 The settings on record: S. cerevisiae Candida pump triplex, at 10 µM, hits give high values.
The inhibition is the drop in the measured response relative to a control, in per cent. Take `Cc1cc(C(=O)NNC(=O)c2cccc(S(=O)(=O)N3CCOCC3)c2)c2ccccc2n1`: the inhibition is 0% (inactive).

Regarding `O=C(NCCc1ccccn1)c1cc(-c2ccc(Cl)cc2)nc2ccccc12`, the inhibition is 0.18% (inactive).

With `COc1cccc(OC)c1C(=O)Nc1sc2c(c1C(N)=O)CCCC2`, the inhibition was -0.23% (inactive).

Regarding `CN1C(=O)/C(=C/c2ccco2)SC1=Nc1cccc(C(=O)O)c1`, the inhibition was -0.02% (inactive).

For the compound `CCCCCC(=O)Nc1ccc(C(=O)N/N=C/c2ccc([N+](=O)[O-])cc2)cc1`, the inhibition is 9.14% (active).

On to `Cc1nc2sc(C(c3ccco3)N3CCC4(CC3)OCCO4)c(O)n2n1` (centres undefined), for which the inhibition was -0.06% (inactive).

Regarding `COc1ccccc1N=C1SC(C)CN1C(=O)C1CCC1` (centres undefined), the inhibition was 0.03% (inactive).

With `CCOC(=O)c1c(N=CN(C)C)c(C#N)c2n1CCCC2`, the inhibition is -0.18% (inactive).

Take `Cc1oc2cc3oc(=O)ccc3cc2c1C`: the inhibition is 2.16% (active).

Consider `CCN(CC(=O)Nc1cccc(S(N)(=O)=O)c1)Cc1nc2ccccc2c(=O)[nH]1`, for which the inhibition was -0.01% (inactive).

As for `O=C(NCc1ccc2c(c1)OCO2)c1cc(F)c(F)cc1Cl`, the inhibition was 0.18% (inactive).

Turning to `CC[n+]1cc(C)ccc1/C=C/c1ccc(N(C)C)cc1`, the inhibition is 5.98% (active).

On to `COCCCN1C(=O)C(=O)/C(=C(/O)c2ccc3c(c2)CC(C)O3)C1c1cccnc1` (centres undefined), for which the inhibition was 0.03% (inactive).

In the case of `Cc1cccc(OCCC(=O)OCc2csc(CC(=O)Nc3ccccc3C)n2)c1`, the inhibition is 0.08% (inactive).

For `CSCC(NS(=O)(=O)c1ccc(C)cc1)C(=O)O` (centres undefined), the inhibition was -0.01% (inactive).

In the case of `Cc1ccc(S(=O)(=O)N(Cc2ccc(Cl)cc2)c2ccccc2C(=O)NCc2cccnc2)cc1`, the inhibition was 0.08% (inactive).

With `COc1ccccc1-c1sc2ccccc2c1-c1ccc(C(C)=O)cc1`, the inhibition is -0.1% (inactive).

For the compound `Cc1csc(NC(=O)c2ccc(-c3ccc(Cl)cc3Cl)o2)n1`, the inhibition was 16.6% (active).

As for `CCOC(=O)CNC(=O)/C=C/c1c(Cl)cccc1Cl`, the inhibition was -1.16% (inactive).

As for `CC(=O)Nc1ccc(S(=O)(=O)NC(C)C(=O)OCCOc2ccc(F)cc2)cc1` (centres undefined), the inhibition was -0.06% (inactive).

On to `O=C(OCC(=O)c1c[nH]c2ccccc12)c1cccc(O)c1`, for which the inhibition is 0.55% (inactive).

With `C[C@@H]1NC(=O)c2cc([N+](=O)[O-])cc(F)c2NCCC[C@@H](C(N)=O)NC(=O)[C@H](CC(N)=O)NC1=O`, the inhibition was -0.03% (inactive).

Take `CC(C)c1ccc(NC(=O)Cn2ncc3ccccc32)cc1`: the inhibition was 0.04% (inactive).

As to `Cc1ccc(Cn2c(C)nc3c(c2=O)c2nc4ccccc4nc2n3Cc2ccco2)cc1`, the inhibition was 0.94% (active).

For `C=CCC[C@H](Cc1ccc(F)cc1)C(=O)OC[C@H](C)NC(=O)[C@H](CC=C)CC(=O)N(CCO)Cc1ccccc1`, the inhibition was -0.16% (inactive).

Regarding `COc1ccc(C(=O)NC2CC(C)(C)Cc3c2cnn3-c2ccccc2)c(OC)c1` (centres undefined), the inhibition is 1.15% (active).

With `Cc1ccc(CS(=O)(=O)CCC(=O)NCc2ccc(F)cc2)cc1`, the inhibition was 0.01% (inactive).

Consider `Fc1ccccc1C(c1nnnn1Cc1ccc2c(c1)OCO2)N1CCN(Cc2ccccc2)CC1` (centres undefined), for which the inhibition was -0.02% (inactive).

With `CCCc1nc(-c2ccccc2O)n(-c2ccccc2)n1`, the inhibition was 0.2% (inactive).

As to `CCCn1c(O)c(CN2CCCC(C)C2)c(C)c(C#N)c1=O` (centres undefined), the inhibition was -0.15% (inactive).

Turning to `[2H]C(CCOS(N)(=O)=O)c1ccccc1` (centres undefined), the inhibition was -0.09% (inactive).

As to `O=C(/C=C/c1c(Cl)cccc1Cl)NCc1ccccc1`, the inhibition is 24.9% (active).

With `CN(c1ccccc1)c1ccc(/C=c2\s/c(=C(/C#N)C(=O)C(C)(C)C)n(Cc3ccco3)c2=O)cc1`, the inhibition was 7.32% (active).

As to `N#Cc1c(-c2ccccc2)nc(SCc2ccc([N+](=O)[O-])cc2)[nH]c1=O`, the inhibition is -0.1% (inactive).

For `COc1ccc(-n2nnc3c(=O)n(CC(=O)N4CCC(Cc5ccccc5)CC4)cnc32)cc1`, the inhibition was 0.1% (inactive).

For the compound `CCCCN1C(=O)/C(=C2/C=CC=CN2C)SC1=S`, the inhibition was 0.04% (inactive).

As for `CCn1c(/C=C/c2ccc([N+](=O)[O-])o2)nc2ccccc2c1=O`, the inhibition was 1.26% (active).

Take `CC1CCCCC1NC(=O)c1cn(C)c2ccc(S(=O)(=O)N3CCOCC3)cc2c1=O` (centres undefined): the inhibition is -0.14% (inactive).

On to `CCn1c(SCc2ccccc2)nc2cc(OC)c(OC)cc2c1=O`, for which the inhibition is -0.05% (inactive).

As to `O=C(Cn1c(-c2cscn2)nc2ccccc21)Nc1ccc(Cl)cc1`, the inhibition was -0.15% (inactive).

Take `COc1ccc(C(=O)NC(=S)Nc2ccccc2N2CCN(S(C)(=O)=O)CC2)cc1OC`: the inhibition was 0.06% (inactive).

In the case of `Cc1ccc(C)c(NC(=O)c2ccc(OC(=O)c3ccco3)cc2)c1`, the inhibition was 0.04% (inactive).

As to `NC(=O)c1oc2ccccc2c1NC(=O)Cc1ccccc1`, the inhibition is 0.32% (inactive).

Turning to `CC1(C(=O)NNC(=S)NCC2CCCO2)CC1(Cl)Cl` (centres undefined), the inhibition is -0.05% (inactive).

On to `COc1ccc(Cc2nnc(SCC(=O)Nc3ccc(C)c(C)c3)o2)cc1OC`, for which the inhibition was -0.04% (inactive).

Turning to `Cc1ccc(/C=C(\C#N)C(=O)Nc2cccc3ncccc23)o1`, the inhibition was 6.65% (active).

Regarding `Cc1ccc(CN2CCN(Cc3cccc(C)n3)CC2CCO)cc1` (centres undefined), the inhibition was -0.07% (inactive).

For the compound `CC1CCCC(N2CCN(C(=O)c3ccc(F)cc3)CC2)C1` (centres undefined), the inhibition is -0.1% (inactive).

In the case of `NC(=O)c1cc(S(=O)(=O)NCCCc2ccco2)cs1`, the inhibition is -0.02% (inactive).

On to `Cc1cccc(-n2c(N)c(C(=O)N3CCN(C)CC3)sc2=S)c1`, for which the inhibition was -0.2% (inactive).

In the case of `O=C(NC(=S)Nc1ccc2oc(=O)ccc2c1)c1ccc(-c2cccc(Cl)c2Cl)o1`, the inhibition is 0.12% (inactive).

For `O=C(OCc1ccc(-c2ccccc2)cc1)c1cccc(O)c1`, the inhibition was 20.2% (active).

Turning to `Cc1ccc(N=C2NC(=O)/C(=C/C=C/c3ccco3)S2)cc1C`, the inhibition is 2.76% (active).

Regarding `CC1CC(C)CN(CCCNC(=O)Cn2ncc3c([nH]c4ccccc43)c2=O)C1` (centres undefined), the inhibition is 0.29% (inactive).

In the case of `CC(=O)N1c2ccc(S(=O)(=O)N3CCC(C(=O)N4CCN(c5ccccc5)CC4)CC3)cc2CC1C` (centres undefined), the inhibition is -0.03% (inactive).

Turning to `O=C(COc1ccc(/C=N/NC(=O)c2ccc(O)cc2)cc1)Nc1ccc([N+](=O)[O-])cc1`, the inhibition is -0.1% (inactive).

Regarding `COc1cccc(CNS(=O)(=O)c2csc(C(N)=O)c2)c1`, the inhibition was -0.01% (inactive).

On to `COc1ccccc1NC(=O)C1CCCN1S(=O)(=O)c1ccc(Cl)cc1` (centres undefined), for which the inhibition is 0.94% (active).

For `Cc1cccc(C)c1NC(=O)C(Cl)C(=O)c1ccccc1` (centres undefined), the inhibition is 0.07% (inactive).
